Test results as given in PubChem BioAssay.
Calls of active or inactive are those of the source.

What was measured:
[1] = system: Plasmodium falciparum Sir2 (PF13_0152, Sir2A); assay: Plasmodium falciparum Sir2A binding compounds – biochemical, small-molecule microarray, 635 nm fluorescence, primary screen (AID 1098); settings: fluorescence 635 nm, higher = more signal;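 further: score merges spot fluorescence intensity with its signal-to-noise ratio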
[2] = probe aDKK1 binding to arrayed compounds – biochemical, biotinylated probe, 635/667 nm fluorescence, primary screen (AID 1099); settings: small-molecule microarray, higher = more signal;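 further: score merges 667nm spot fluorescence with signal to noise across triplicate slides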
[3] = probe aCHRDL2 binding to arrayed compounds – biochemical, biotinylated probe, 635/667 nm fluorescence, primary screen (AID 1100); settings: small-molecule microarray, higher = more signal
[4] = change in splice reporter luminescence, either direction, cell-based, HEK293, spliceosome inhibition project, primary screen (AID 1101); settings: HEK293 splicing luciferase reporter, 24 h, higher = more signal, called active from +8 up or from −8 down;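 further: HEK293 cells carrying a splicing-competent luciferase reporter gene; test concentration not given here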
[5] = target: Fibroblast growth factor 10 (Homo sapiens) (UniProt O15520); assay: compounds binding fibroblast growth factor 10 – biochemical, small-molecule microarray, 635 nm fluorescence, primary screen (AID 1102); settings: FGF10 binding, fluorescence 635 nm, higher = more signal
[6] = system: glycogen synthase kinase-3 (GSK3A per assay name; protocol says GSK3B); assay: compounds binding glycogen synthase kinase-3 – biochemical, small-molecule microarray, 635 nm fluorescence, GSK3A, primary screen (AID 1103); settings: fluorescence 635 nm, higher = more signal; further: the record names both GSK3A and GSK3B
[7] = target: Epidermal growth factor receptor (Homo sapiens) (UniProt P00533); assay: compounds binding epidermal growth factor receptor – biochemical, small-molecule microarray, 635 nm fluorescence, primary screen (AID 1104); settings: EGFR binding, higher = more signal;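 further: score merges 667 nm emission intensity with spot signal to noise over triplicate slides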
[8] = target: Follistatin-related protein 3 (Homo sapiens) (UniProt O95633); assay: compounds binding follistatin-related protein 3 – biochemical, small-molecule microarray, 635 nm fluorescence, primary screen (AID 1105); settings: FSTL3 binding, higher = more signal;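 further: score merges emission near 667 nm and signal to noise per printed spot across three slides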
[9] = target: Dickkopf-related protein 1 (Homo sapiens) (UniProt O94907); assay: small molecules binding DKK1 protein – biochemical, small-molecule microarray, 635 nm fluorescence scan, primary screen (AID 1106); settings: higher = more signal;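 further: score merges emission near 667 nm with signal to noise over three replicate slides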
[10] = system: Inhibin beta A chain (activin A); assay: small molecules binding activin A – biochemical, small-molecule microarray, 635 nm fluorescence scan, primary screen (AID 1107); settings: INHBA, higher = more signal;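 further: mouse activin A protein probed at 4.33 µg/mL on printed slides; score merges bound-protein fluorescence near 667 nm with spot signal-to-noise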
[11] = system: Human papillomavirus type 1a protein E7 (residues 44-93); assay: small molecules binding HPV E7 44-93 – biochemical, small-molecule microarray, residues 44-93, 635 nm fluorescence, primary screen (AID 1108); settings: fluorescence 635 nm, higher = more signal;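 further: E7 fragment applied at 1 µg/mL in TBST for 1 h at 4 C; score combines spot fluorescence with its signal to noise ratio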
[12] = hepatitis C replication reporter changes, two-sided – Huh7 cells, luciferase reporter, HCV replication inhibitor project, primary screen (AID 1109); settings: Huh7 HCV replicon luciferase reporter, 48 h; higher = more signal;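 further: huh7 hepatoma cells harbouring a luciferase neomycin HCV replicon reporter; luciferase luminescence as measure of HCV replicon replication; test concentration not given here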
[13] = target: Left-right determination factor 2 (Homo sapiens) (UniProt O00292); assay: small molecules binding LEFTY2 protein – biochemical, small-molecule microarray, 635 nm fluorescence scan, primary screen (AID 1110); settings: higher = more signal
[14] = target: Calmodulin-1 (Homo sapiens) (UniProt P0DP23); assay: small molecules binding calmodulin-1 with EGTA – biochemical, small-molecule microarray, Cy5-labelled CALM1, profiling panel (AID 1111); settings: Cy5-CALM1 binding fluorescence, higher = more signal;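 further: labelled calmodulin applied in Tris saline Tween buffer holding calcium plus EGTA and DTT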
[15] = target: Calmodulin-1 (Homo sapiens) (UniProt P0DP23); assay: small molecules binding Ca-loaded calmodulin-1 – biochemical, small-molecule microarray, Cy5-labelled CALM1, plus calcium, artefact control for SMM control-protein annotation, profiling panel (AID 1112); settings: Cy5-CALM1 binding fluorescence, higher = more signal;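 further: score merges spot fluorescence with signal to noise from triplicate slides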
[16] = probe aWnt5a binding to arrayed compounds – biochemical, biotinylated probe, 635/667 nm fluorescence, primary screen (AID 1113); settings: small-molecule microarray, higher = more signal;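 further: score merges 667 nm fluorescence intensity with signal-to-noise per printed feature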
[17] = probe aShh binding to arrayed compounds – biochemical, biotinylated probe, 635/667 nm fluorescence, primary screen (AID 1114); settings: small-molecule microarray, higher = more signal;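 further: probe is biotin-labelled aShh protein from a stem cell growth factor screen; measures binding of labelled protein to compounds printed on the slide; score merges feature fluorescence at 667 nm with signal-to-noise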
[18] = probe aNog binding to arrayed compounds – biochemical, biotinylated probe, 635/667 nm fluorescence, primary screen (AID 1115); settings: small-molecule microarray, higher = more signal;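 further: probe is biotinylated aNog protein used at 0.15 µg/mL for 1 h at 4 C; z-score combines 667 nm fluorescence of each spot with its signal to noise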
[19] = target: Torsin-1A-interacting protein 1 (Homo sapiens) (UniProt Q5JTV8); assay: compound microarray binding of lysate hLAP1 – cell lysate, small-molecule microarray, COS7 lysate, 635/667 nm fluorescence, primary screen (AID 1116); settings: 635 nm fluorescence, higher = more signal
[20] = target: Alpha-bungarotoxin (Bungarus multicinctus) (UniProt P60615); assay: compounds binding labelled alpha-BTX control protein – biochemical, small-molecule microarray, Alexa647 label, 635/667 nm fluorescence, artefact control for SMM control protein annotation, profiling panel (AID 1117); settings: alpha-BTX-A647 binding fluorescence, higher = more signal
Alpha-bungarotoxin (Bungarus multicinctus), sequence (P60615 whole entry, looked up): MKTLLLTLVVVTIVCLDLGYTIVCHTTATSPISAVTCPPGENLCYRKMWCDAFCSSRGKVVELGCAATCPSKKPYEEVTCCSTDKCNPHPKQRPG

Torsin-1A-interacting protein 1 (Homo sapiens), sequence (Q5JTV8 whole entry, looked up): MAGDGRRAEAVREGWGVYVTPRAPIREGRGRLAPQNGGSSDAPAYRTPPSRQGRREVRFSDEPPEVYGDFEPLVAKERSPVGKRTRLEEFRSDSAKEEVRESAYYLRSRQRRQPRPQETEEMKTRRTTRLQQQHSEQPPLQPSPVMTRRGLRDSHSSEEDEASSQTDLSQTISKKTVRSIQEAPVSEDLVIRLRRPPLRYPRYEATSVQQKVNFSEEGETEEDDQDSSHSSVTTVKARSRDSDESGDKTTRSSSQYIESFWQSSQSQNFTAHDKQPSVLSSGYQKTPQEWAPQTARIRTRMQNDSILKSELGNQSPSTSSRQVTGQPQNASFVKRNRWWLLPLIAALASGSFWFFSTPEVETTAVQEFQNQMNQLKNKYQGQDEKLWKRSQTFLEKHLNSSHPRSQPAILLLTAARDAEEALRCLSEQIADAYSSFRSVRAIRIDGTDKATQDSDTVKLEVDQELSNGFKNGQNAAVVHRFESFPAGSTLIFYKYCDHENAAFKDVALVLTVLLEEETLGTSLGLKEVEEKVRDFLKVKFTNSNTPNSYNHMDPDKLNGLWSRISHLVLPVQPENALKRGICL
Follistatin-related protein 3 (Homo sapiens), sequence (O95633 whole entry, looked up): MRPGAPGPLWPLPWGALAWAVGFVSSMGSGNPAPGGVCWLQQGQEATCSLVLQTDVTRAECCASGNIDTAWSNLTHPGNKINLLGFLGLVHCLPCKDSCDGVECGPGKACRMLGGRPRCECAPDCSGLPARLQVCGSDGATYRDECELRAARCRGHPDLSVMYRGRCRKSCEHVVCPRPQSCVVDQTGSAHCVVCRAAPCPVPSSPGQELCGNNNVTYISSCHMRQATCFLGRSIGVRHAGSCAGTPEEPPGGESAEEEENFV
Epidermal growth factor receptor (Homo sapiens), sequence (P00533 whole entry, looked up): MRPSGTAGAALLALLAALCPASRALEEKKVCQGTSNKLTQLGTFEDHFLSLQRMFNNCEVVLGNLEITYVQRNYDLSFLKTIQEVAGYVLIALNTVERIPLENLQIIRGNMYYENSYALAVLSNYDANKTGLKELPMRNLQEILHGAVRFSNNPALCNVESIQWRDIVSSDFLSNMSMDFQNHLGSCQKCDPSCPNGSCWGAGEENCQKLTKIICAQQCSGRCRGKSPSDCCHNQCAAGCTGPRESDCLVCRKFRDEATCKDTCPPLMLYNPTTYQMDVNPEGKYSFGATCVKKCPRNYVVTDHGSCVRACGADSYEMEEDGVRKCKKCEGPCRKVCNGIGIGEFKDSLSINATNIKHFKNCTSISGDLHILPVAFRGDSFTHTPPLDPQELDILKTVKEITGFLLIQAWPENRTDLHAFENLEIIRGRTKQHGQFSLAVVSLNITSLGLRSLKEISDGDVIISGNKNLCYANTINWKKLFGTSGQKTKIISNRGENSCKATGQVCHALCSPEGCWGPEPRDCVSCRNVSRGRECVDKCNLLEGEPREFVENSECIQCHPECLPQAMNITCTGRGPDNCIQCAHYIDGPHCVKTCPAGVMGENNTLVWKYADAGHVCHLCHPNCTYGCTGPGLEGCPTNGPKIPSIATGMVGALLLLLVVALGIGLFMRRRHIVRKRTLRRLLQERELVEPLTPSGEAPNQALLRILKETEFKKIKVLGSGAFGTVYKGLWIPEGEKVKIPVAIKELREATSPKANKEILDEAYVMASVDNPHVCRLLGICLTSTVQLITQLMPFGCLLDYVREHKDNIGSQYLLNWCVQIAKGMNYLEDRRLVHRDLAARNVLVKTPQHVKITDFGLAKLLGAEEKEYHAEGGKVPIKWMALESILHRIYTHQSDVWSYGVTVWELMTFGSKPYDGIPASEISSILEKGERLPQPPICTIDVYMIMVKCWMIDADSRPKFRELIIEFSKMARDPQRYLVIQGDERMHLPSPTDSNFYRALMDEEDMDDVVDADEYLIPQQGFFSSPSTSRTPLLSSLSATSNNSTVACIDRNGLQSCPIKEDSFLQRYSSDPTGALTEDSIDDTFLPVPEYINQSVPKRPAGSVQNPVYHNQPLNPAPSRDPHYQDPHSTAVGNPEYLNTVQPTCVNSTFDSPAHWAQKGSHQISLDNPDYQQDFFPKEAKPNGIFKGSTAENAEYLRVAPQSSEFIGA
Left-right determination factor 2 (Homo sapiens), sequence (O00292 whole entry, looked up): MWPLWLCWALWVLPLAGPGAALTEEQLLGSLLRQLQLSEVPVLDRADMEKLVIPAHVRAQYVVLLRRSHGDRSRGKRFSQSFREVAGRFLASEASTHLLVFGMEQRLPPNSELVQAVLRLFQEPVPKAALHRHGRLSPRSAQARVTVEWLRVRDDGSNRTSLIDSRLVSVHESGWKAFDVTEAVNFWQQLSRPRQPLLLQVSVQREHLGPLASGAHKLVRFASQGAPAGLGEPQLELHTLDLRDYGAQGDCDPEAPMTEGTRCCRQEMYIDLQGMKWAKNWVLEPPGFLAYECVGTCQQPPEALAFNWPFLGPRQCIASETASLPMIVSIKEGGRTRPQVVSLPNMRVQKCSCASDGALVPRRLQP
Fibroblast growth factor 10 (Homo sapiens), sequence (O15520 whole entry, looked up): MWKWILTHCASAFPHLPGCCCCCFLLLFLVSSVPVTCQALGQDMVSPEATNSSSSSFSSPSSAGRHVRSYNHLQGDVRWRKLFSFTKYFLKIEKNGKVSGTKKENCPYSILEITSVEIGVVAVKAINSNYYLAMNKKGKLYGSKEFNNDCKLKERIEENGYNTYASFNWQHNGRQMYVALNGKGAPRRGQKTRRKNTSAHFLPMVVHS
Dickkopf-related protein 1 (Homo sapiens), sequence (O94907 whole entry, looked up): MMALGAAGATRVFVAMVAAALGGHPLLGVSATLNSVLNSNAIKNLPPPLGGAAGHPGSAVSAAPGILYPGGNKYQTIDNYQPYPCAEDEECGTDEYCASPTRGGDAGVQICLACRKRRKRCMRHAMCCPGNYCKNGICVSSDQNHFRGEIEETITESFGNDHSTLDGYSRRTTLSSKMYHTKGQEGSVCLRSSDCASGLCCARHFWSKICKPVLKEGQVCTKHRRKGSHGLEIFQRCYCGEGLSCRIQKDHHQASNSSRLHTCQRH

Compound	composite z-score [1]	composite z-score [2]	composite z-score [3]	z-score [4]	composite z-score [5]	composite z-score [6]	composite z-score [7]	composite z-score [8]	composite z-score [9]	composite z-score [10]	composite z-score [11]	z-score [12]	composite z-score [13]	composite z-score [14]	composite z-score [15]	composite z-score [16]	composite z-score [17]	composite z-score [18]	composite z-score [19]	composite z-score [20]
COc1ccc([Si](C)(C)[C@H]2[C@H](CCO)O[C@@]3(C(=O)N(Cc4cccc(N(C=O)c5ccccc5)c4)c4ccccc43)[C@@H]2C)cc1	1.14	-0.305	-0.777	-1.53 (inactive)	1.33	1.29	0.406	1.08	0.469	0.013	1.39	-4.84	0.393	0.909	-0.507	-0.0269	0.0723	0.0199	0.124	0.751
CCC(CC)C(O)C1C=CC2C(=O)N(c3ccccc3)C(=O)C2N1Nc1ccccc1F (stereo not given)	1.17	0.373	0.481	-0.115 (inactive)	0.412	0.554	0.0005	0.226	-0.445	0.704	1.2	-0.171	-0.527	0.189	0.25	0.612	-0.214	0.53	0.447	1.39
COc1cc(CO)cc(I)c1O[C@H]1C=C(C(=O)NCCO)C[C@@H](NC2CCCCCC2)[C@@H]1O	0.515	-0.168	-0.675	-0.51 (inactive)	1.38	1.16	0.44	1.29	0.772	0.0403	1.15	-4.13	0.867	0.475	-0.572	-0.129	-0.0769	-0.0345	0.484	0.0323
O=C1NC(=O)C2C1C=CC(C(O)c1ccc(B(O)O)cc1)N2Nc1ccc(Cl)cc1Cl (stereo not given)	0.46	0.704	0.326	0.379 (inactive)	0.0671	-0.0838	-0.174	0.317	-0.414	0.948	-0.181	-0.693	-0.401	0.524	0.0583	-0.0721	-0.181	0.682	0.392	0.869
C=CCOC(=O)[C@@H]1[C@H]2C(=O)O[C@H](c3ccccc3)[C@H](c3ccccc3)N2[C@H](c2ccc(OCCOC(=O)[C@H]3C[C@H]4C(=O)N[C@@H](CCCCN(C)C)C(=O)N4[C@H]3c3ccc(O)cc3)cc2)[C@@]12C(=O)Nc1ccc(I)cc12	1.52	0.0904	-0.13	0.676 (inactive)	0.88	1.33	0.989	1.42	1.15	0.291	1.06	-3.31	1.17	-0.842	-0.972	0.0317	-0.0578	0.219	1.31	1.51
COc1cc(C(O)C2C=CC3C(=O)N(c4ccccc4)C(=O)C3N2Nc2ccccc2F)cc(OC)c1OC (stereo not given)	1.41	0.521	0.55	0.392 (inactive)	1.35	1.34	-0.117	0.479	-0.0657	0.519	1.48	-0.892	0.2	1.05	-0.383	0.0357	-0.0146	1.11	0.512	0.983
C[C@]1(C(=O)O)c2ccccc2C(=O)N(Cc2cc(F)cc(C(F)(F)F)c2)[C@H]1c1ccc(CO)cc1	1.64	-0.0944	0.249	0.395 (inactive)	0.139	-0.429	0.213	0.0304	-0.336	0.561	0.156	0.475	0.324	-0.16	-0.348	0.0044	-0.0035	-0.0446	-0.0131	-0.408
O=C(NC1CC1)[C@@H]1c2ccccc2C(=O)N(Cc2cc(C(F)(F)F)cc(C(F)(F)F)c2)[C@H]1c1ccc(CO)cc1	0.965	-0.534	-0.47	-0.261 (inactive)	0.105	-0.436	-0.675	0.075	-0.835	-0.547	1.35	-1.02	-0.876	0.146	-0.366	-0.0203	-0.517	0.431	-0.0446	0.955
CCCc1cc2c(n1CCc1ccc(Cl)cc1)C(C)C1CN(C(=O)c3ccccc3)C(C)(C(=O)OC)C21 (stereo not given)	0.462	1.64	1.59	3.17 (inactive)	0.464	-0.014	-0.403	0.252	-1.92	1.24	0.274	-2.1	-0.338	2.48	1.28	0.16	0.241	1.24	1.53	2.19
COc1ccccc1CN1C(=O)c2ccccc2[C@](Cc2ccccc2I)(C(=O)NCC(C)C)[C@@H]1c1ccc(CO)cc1	1.66	0.736	1.01	0.0236 (inactive)	-0.0272	-0.0773	-1.19	-0.408	-1.27	-0.316	-0.237	-0.921	-1.25	-0.313	-0.18	-0.0529	-0.0243	0.215	0.078	0.237
COc1ccc(C(O)C2C=CC3C(=O)N(C)C(=O)C3N2N(c2ccccc2)c2ccccc2)cc1 (stereo not given)	1.59	0.996	0.93	1.09 (inactive)	0.434	0.243	-0.0923	0.585	-0.128	1.32	-1.14	-0.336	-0.302	0.531	0.625	0.0102	-0.0843	0.83	0.74	0.844
